# Measurements reported in PubChem BioAssay (Tox21).
# Inconclusive results are not listed. Activity calls are given as the source filed them. Unless noted, calls come from the whole dose curve; as a rule, active = well fitted cell-killing curve with a large enough effect in the repeat runs; inconclusive = weak or mixed curves, or effect the other way; inactive = no such curve, though single readings can be large or run the other way.
# Experiment: qHTS assay to identify small molecule agonists of the vitamin D receptor (VDR) signaling pathway - cell viability counter screen (AID 743224); note: nearly all actives have a fitted effect of over 50% in size
# Conditions: VDR-bla HEK293T viability, CellTiter-Glo luminescence, 16 h; series mostly up to 62.6 µM
# Summary of the method: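 Plated VDR-bla cells (4 h, 37C) received compound, incubated 16 h, then LiveBLAzer substrate 2 h RT; CellTiter-Glo added afterwards, luminescence read at 30 min.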
row,SMILES,outcome
1,CC(=O)C1CCCCC1=O (stereo not drawn),inactive
2,CCCc1ncc(C[n+]2ccccc2C)c(N)n1,inactive
3,CC(CC=O)CC(C)(C)C (stereo not drawn),inactive
4,CCNS(=O)(=O)c1ccc(C)cc1,inactive

# Experiment: qHTS assay to identify small molecule antagonists of the vitamin D receptor (VDR) signaling pathway - cell viability counter screen (AID 743225); note: nearly all actives have a fitted effect of over 50% in size
# Conditions: VDR-bla HEK293T viability, CellTiter-Glo luminescence, 16 h; series mostly up to 61 µM
# Summary of the method: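 Luminescent cell viability (CellTiter-Glo) in VDR-bla HEK 293T cells after 16 h compound exposure at 37C in the presence of 3 nM final 1-alpha,25-dihydroxy vitamin D3.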
row,SMILES,outcome
1,Cc1cccc(C)c1NC(=O)CC12CCCN1CCC2,inactive
2,C[C@@H]1C[C@H]2[C@@H]3C[C@H](F)C4=CC(=O)C(Cl)=C[C@]4(C)[C@@]3(F)[C@@H](O)C[C@]2(C)[C@@]1(O)C(=O)CO,inactive
3,C[N+]1(CC2COC(c3ccccc3)(c3ccccc3)O2)CCCCC1 (stereo not drawn),inactive
4,CO[Si](C)(OC)c1ccccc1,inactive
5,CC(C)[C@H]1CC[C@@H](C)CC1=O,inactive
6,Cc1nc(C2CCCCC2)c(-c2ccc(S(N)(=O)=O)c(F)c2)o1,inactive
7,CCOC(=O)COC(=O)c1ccccc1C(=O)OCC,inactive
8,CCOC(=O)c1cnc2c(cnn2CC)c1NN=C(C)C,inactive
9,CC(=O)c1ccc2ccccc2c1,inactive
10,COc1ccc2cc1Oc1cc3c(cc1OC)CC[N+](C)(C)[C@H]3Cc1ccc(cc1)Oc1c(OC)c(OC)cc3c1[C@@H](C2)[N+](C)(C)CC3,inactive
11,O=S(=O)(O)c1cccc2ccccc12,inactive
12,C1CCC2(CCCCO2)OC1,inactive
13,C[C@H]1C[C@H]2[C@@H]3CCC4=CC(=O)C=C[C@]4(C)[C@H]3C(=O)C[C@]2(C)[C@@]1(O)C(=O)CO,inactive
14,CC1=NN(c2cc(S(=O)(=O)O)ccc2Cl)C(=O)C1N=Nc1ccccc1 (stereo not drawn),inactive
15,O=S(=O)(O)c1cccc(S(=O)(=O)O)c1,inactive
16,Nc1ccncc1N,inactive
17,CCN(Cc1ccccc1)c1ccccc1,inactive
18,CC[N+](CC)(CC(=O)Nc1c(C)cccc1C)Cc1ccccc1 (tested in a mixture with another compound),inactive

row,SMILES,outcome
1,CN(C)CCCN(C)CCCN(C)C,inactive
2,Cc1ccnc(NS(=O)(=O)c2ccc(N)cc2)n1,inactive
3,CCCCCCCCCCCCCCCCCCO,inactive
4,O=C(O)Cc1csc(-c2ccc(Cl)cc2)n1,inactive
5,NC(=O)N1c2ccccc2CC(=O)c2ccccc21,inactive
6,CCCCCC(C)N (stereo not drawn),inactive
7,Nc1ccn([C@@H]2O[C@H](CO)[C@@H](O)[C@@H]2O)c(=O)n1,inactive
8,CN1CCC(=C2c3ccccc3CCc3cccnc32)CC1,inactive
9,CCCCc1nc(Cl)c(CO)n1Cc1ccc(-c2ccccc2-c2nn[nH]n2)cc1,inactive
10,c1ccc2sc(SN3CCOCC3)nc2c1,inactive
11,CCN(C=O)CC,inactive
12,COc1cc(-c2ccc(=O)[nH]n2)ccc1OC(F)F,inactive
13,CCCc1ncc(C[n+]2ccccc2C)c(N)n1,inactive
14,O=C(CO)[C@@H](O)[C@H](O)[C@H](O)CO,inactive
15,CC(CC=O)CC(C)(C)C (stereo not drawn),inactive
16,Clc1cc(Cl)c(Cl)nc1Cl,inactive
17,CCNS(=O)(=O)c1ccc(C)cc1,inactive
18,Cc1coc2ccccc2c1=O,inactive

# Experiment: qHTS assay to identify small molecule agonists of the NFkB signaling pathway - cell viability counter screen (AID 1159515; calls by dose curve; note: nearly all actives have a fitted effect of over 55% in size)
# Conditions: NFkB-bla ME-180 viability, CellTiter-Glo luminescence, 5 h; series mostly up to 61 µM
# Summary of the method: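 Using the same wells as the NFkB reporter read, ME-180 NFkB-bla cells given compounds for 5 hr were assessed for viability via CellTiter-Glo, with luminescence taken after a 30 min room-temperature incubation.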
row,SMILES,outcome
1,Cc1cccc(C)c1NC(=O)CC12CCCN1CCC2,inactive
2,C[C@@H]1C[C@H]2[C@@H]3C[C@H](F)C4=CC(=O)C(Cl)=C[C@]4(C)[C@@]3(F)[C@@H](O)C[C@]2(C)[C@@]1(O)C(=O)CO,inactive
3,C=CC(=O)OCCCl,inactive
4,C[N+]1(CC2COC(c3ccccc3)(c3ccccc3)O2)CCCCC1 (stereo not drawn),inactive
5,CO[Si](C)(OC)c1ccccc1,inactive
6,CC(C)[C@H]1CC[C@@H](C)CC1=O,inactive
7,Cc1nc(C2CCCCC2)c(-c2ccc(S(N)(=O)=O)c(F)c2)o1,inactive
8,CCOC(=O)COC(=O)c1ccccc1C(=O)OCC,inactive
9,CCOC(=O)c1cnc2c(cnn2CC)c1NN=C(C)C,inactive
10,CC(=O)c1ccc2ccccc2c1,inactive
11,COc1ccc2cc1Oc1cc3c(cc1OC)CC[N+](C)(C)[C@H]3Cc1ccc(cc1)Oc1c(OC)c(OC)cc3c1[C@@H](C2)[N+](C)(C)CC3,inactive
12,O=S(=O)(O)c1cccc2ccccc12,inactive
13,C1CCC2(CCCCO2)OC1,inactive
14,C[C@H]1C[C@H]2[C@@H]3CCC4=CC(=O)C=C[C@]4(C)[C@H]3C(=O)C[C@]2(C)[C@@]1(O)C(=O)CO,inactive
15,CC1=NN(c2cc(S(=O)(=O)O)ccc2Cl)C(=O)C1N=Nc1ccccc1 (stereo not drawn),inactive
16,O=S(=O)(O)c1cccc(S(=O)(=O)O)c1,inactive
17,Nc1ccncc1N,inactive
18,CCN(Cc1ccccc1)c1ccccc1,inactive
19,CC[N+](CC)(CC(=O)Nc1c(C)cccc1C)Cc1ccccc1 (tested in a mixture with another compound),inactive

row,SMILES,outcome
1,CN(C)CCCN(C)CCCN(C)C,inactive
2,Cc1ccnc(NS(=O)(=O)c2ccc(N)cc2)n1,inactive
3,CCCCCCCCCCCCCCCCCCO,inactive
4,O=C(O)Cc1csc(-c2ccc(Cl)cc2)n1,inactive
5,NC(=O)N1c2ccccc2CC(=O)c2ccccc21,inactive
6,CCCCCC(C)N (stereo not drawn),inactive
7,Nc1ccn([C@@H]2O[C@H](CO)[C@@H](O)[C@@H]2O)c(=O)n1,inactive
8,CN1CCC(=C2c3ccccc3CCc3cccnc32)CC1,inactive
9,CCCCc1nc(Cl)c(CO)n1Cc1ccc(-c2ccccc2-c2nn[nH]n2)cc1,inactive
10,c1ccc2sc(SN3CCOCC3)nc2c1,inactive
11,CCN(C=O)CC,inactive
12,CC(=O)C1CCCCC1=O (stereo not drawn),inactive
13,COc1cc(-c2ccc(=O)[nH]n2)ccc1OC(F)F,inactive
14,CCCc1ncc(C[n+]2ccccc2C)c(N)n1,inactive
15,O=C(CO)[C@@H](O)[C@H](O)[C@H](O)CO,inactive
16,CC(CC=O)CC(C)(C)C (stereo not drawn),inactive
17,Clc1cc(Cl)c(Cl)nc1Cl,inactive
18,CCNS(=O)(=O)c1ccc(C)cc1,inactive
19,Cc1coc2ccccc2c1=O,inactive
